Measured values reported in PubChem BioAssay (Tox21).
Several values for one entry are separate records, joined by “and”; a condition that tells them apart may be missing. Identical values can stand only once. Results filed as inconclusive are left out. Entries that show only a call come without a potency. Activity calls are given as the source filed them. Unless noted, calls follow the shape of the dose curve; as a rule, active = well fitted curve in the direction sought with a large enough effect in the repeat runs; inconclusive = weak or mixed curves; inactive = no such curve, though single readings can be large; an effect the other way counts as inactive or inconclusive.

Tests used:
[1] = qHTS assay to identify aromatase inhibitors - cell viability counter screen (AID 743084);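 also: cells stimulated with testosterone during compound exposure; nearly all actives have a fitted effect of over 55% in size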; also: potency is read from the fitted curve at half-maximal effect
[2] = biological target: Aryl hydrocarbon receptor (Homo sapiens) (UniProt P35869); assay: qHTS assay to identify small molecule that activate the aryl hydrocarbon receptor (AhR) signaling pathway (AID 743085); also: nearly all actives have a fitted effect of over 15% in size; also: potency is read from the fitted curve at half-maximal effect;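 as to activation: HG2L7.5c1 human HepG2 liver cells with stably integrated DRE-driven firefly reporter; series mostly up to about 70 µM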
Method in brief: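 Steps: seed HepG2-AhR-luc cells; allow 5 h at 37C; pin-transfer test compound or vehicle; incubate 24 h at 37C; add viability dye (30 min, 37C) and read fluorescence; add luciferase substrate (30 min, RT) and read luminescence.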

[3] = biological target: Peroxisome proliferator-activated receptor gamma (Homo sapiens) (UniProt P37231); assay: qHTS assay to identify small molecule agonists of the peroxisome proliferator-activated receptor gamma (PPARg) signaling pathway (AID 743094; active = well fitted activation curve with a large enough effect in the signal ratio in the repeat runs, not every such curve was filed as active; the % refers to the signal ratio)
Method in brief: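 Cells from the PPARg UAS-bla HEK293H line are plated and incubated 5 h at 37C. Compounds in DMSO are pinned in and left 17 h at 37C. LiveBLAzer B/G substrate is then added for 1 h at room temperature before fluorescence is measured.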

[4] = qHTS assay to identify small molecule antagonists of the peroxisome proliferator-activated receptor gamma (PPARg) signaling pathway - cell viability counter screen (AID 743194); also: nearly all actives have a fitted effect of over 55% in size; also: potency is read from the fitted curve at half-maximal effect
Method in brief: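 Cytotoxicity counter screen in PPARg-bla HEK293H cells, same wells as reporter assay. Compounds plus 50 nM rosiglitazone (final) for 17 h at 37 C, then viability read by CellTiter-Glo luminescence.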

[5] = qHTS assay for small molecule agonists of the antioxidant response element (ARE) signaling pathway - cell viability counter screen (AID 743203; calls by dose curve; also: nearly all actives have a fitted effect of over 55% in size; also: potency is read from the fitted curve at half-maximal effect)
Method in brief: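 Cytotoxicity was tested in parallel with the ARE reporter screen. ARE-bla HepG2 cells were exposed to compounds for 16 hrs, and viability was taken from CellTiter-Glo luminescence.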

[6] = qHTS assay for small molecule activators of the heat shock response signaling pathway (AID 743210; active = well fitted activation curve with a large enough effect in the signal ratio in the repeat runs, with a control signal flat, not every such curve was filed as active; the % refers to the signal ratio;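 also: HeLa cells with beta-lactamase reporter driven by heat shock elements; series mostly up to about 63 µM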)
Method in brief: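 Following overnight attachment, HSE-bla HeLa cells received test compounds for 5 h at 37 C; beta-lactamase activity was then detected via FRET substrate fluorescence.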

[7] = qHTS assay to identify small molecule agonists of the peroxisome proliferator-activated receptor delta (PPARd) signaling pathway - cell viability counter screen (AID 743211); also: nearly all actives have a fitted effect of over 55% in size; also: potency is read from the fitted curve at half-maximal effect
Method in brief: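 Viability of GeneBLAzer PPARd UAS-bla HEK293H cells was assessed after 17 h compound incubation at 37C, using CellTiter-Glo reagent added after the reporter read and luminescence recorded 30 min later.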

[8] = biological target: Peroxisome proliferator-activated receptor delta (Homo sapiens) (UniProt Q03181); assay: qHTS assay to identify small molecule agonists of the peroxisome proliferator-activated receptor delta (PPARd) signaling pathway (AID 743212; calls by dose curve)
Method in brief: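 Tox21 library screened in GeneBLAzer PPARd UAS-bla HEK293H cells. After compound treatment at 37 C, a FRET-based beta-lactamase substrate was applied for 2 h and fluorescence recorded.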

[9] = qHTS assay to identify small molecule antagonists of the peroxisome proliferator-activated receptor delta (PPARd) signaling pathway - cell viability counter screen (AID 743213); also: nearly all actives have a fitted effect of over 50% in size; also: potency is read from the fitted curve at half-maximal effect
Method in brief: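 PPARd-bla HEK293H cells were treated with compounds plus agonist L165041 (300 nM final) for 17 h at 37 C. Viability was then read in the same wells by CellTiter-Glo luminescence after 30 min at room temperature.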

[10] = biological target: Peroxisome proliferator-activated receptor delta (Homo sapiens) (UniProt Q03181); assay: qHTS assay to identify small molecule antagonists of the peroxisome proliferator-activated receptor delta (PPARd) signaling pathway (AID 743215; active = well fitted inhibition curve with a large enough effect in the signal ratio in the repeat runs, not every such curve was filed as active; the % refers to the signal ratio;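 also: cells stimulated with agonist L165041 at 300 nM final during compound exposure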; also: potency is read from the fitted curve at half-maximal effect)
Method in brief: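 Cells: HEK293H with a UAS-driven beta-lactamase reporter responsive to PPARd. Compounds were co-added with L165041 (300 nM, final) and incubated 17 h at 37 C before a 2 h room-temperature FRET substrate step and fluorescence reading.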

[11] = biological target: Bile acid receptor (Homo sapiens) (UniProt Q96RI1); assay: qHTS assay to identify small molecule antagonists of the farnesoid-X-receptor (FXR) signaling pathway (AID 743217; active = well fitted inhibition curve with a large enough effect in the signal ratio in the repeat runs, not every such curve was filed as active; the % refers to the signal ratio; also: potency is read from the fitted curve at half-maximal effect)
Method in brief: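 Cells carrying a UAS-driven beta-lactamase reporter (GeneBLAzer FXR-UAS-bla HEK 293T) were plated and rested 5 h at 37 °C. Compounds in DMSO were added alongside chenodeoxycholic acid agonist at 50 uM final and left 16 h at 37 °C before FRET substrate readout.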

[12] = qHTS assay to identify small molecule agonists of the farnesoid-X-receptor (FXR) signaling pathway - cell viability counter screen (AID 743218); also: nearly all actives have a fitted effect of over 45% in size; also: potency is read from the fitted curve at half-maximal effect
Method in brief: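 Cells were seeded, left 5 h at 37 C and 5% CO2, then dosed with compound in DMSO for 16 h. After the beta-lactamase FRET read, CellTiter-Glo was added and luminescence measured 30 min later.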

[13] = biological target: Vitamin D3 receptor (Homo sapiens) (UniProt P11473); assay: qHTS assay to identify small molecule agonists of the vitamin D receptor (VDR) signaling pathway (AID 743222; calls by dose curve)
Method in brief: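 Cells carrying a VDR-driven beta-lactamase reporter are seeded at 2,000 per well and rested 4 h. Compounds in DMSO are added for 16 h at 37C, and FRET substrate fluorescence is measured after 2 h at room temperature.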

[14] = biological target: Vitamin D3 receptor (Homo sapiens) (UniProt P11473); assay: qHTS assay to identify small molecule antagonists of the vitamin D receptor (VDR) signaling pathway (AID 743223; active = well fitted inhibition curve with a large enough effect in the signal ratio in the repeat runs, not every such curve was filed as active; the % refers to the signal ratio; also: potency is read from the fitted curve at half-maximal effect)
Method in brief: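 Fluorescence from LiveBLAzer B/G FRET substrate, read after 2 h at room temperature, reflects beta-lactamase reporter activity in VDR-bla cells treated 16 h at 37C with compounds and agonist 1alpha,25-dihydroxyvitamin D3 (3 nM final).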

[15] = qHTS assay to identify small molecule antagonists of the farnesoid-X-receptor (FXR) signaling pathway - cell viability counter screen (AID 743221; active = well fitted cell-killing curve with a large enough effect in the repeat runs, not every such curve was filed as active; also: nearly all actives have a fitted effect of over 50% in size; also: potency is read from the fitted curve at half-maximal effect)
Method in brief: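 Quantitative HTS of the Tox21 10K library run in parallel with the beta-lactamase reporter read. HEK 293T cells carrying a UAS-driven bla reporter got compound and 50 uM CDCA (final) for 16 h; ATP-based luminescence followed.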

[16] = biological target: Bile acid receptor (Homo sapiens) (UniProt Q96RI1); assay: qHTS assay to identify small molecule agonists of the farnesoid-X-receptor (FXR) signaling pathway (AID 743220; active = well fitted activation curve with a large enough effect in the signal ratio in the repeat runs, not every such curve was filed as active; the % refers to the signal ratio)
Method in brief: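 FXR-UAS-bla HEK 293T cells carrying a UAS-driven beta-lactamase reporter were plated for 5 h at 37C/5% CO2, then exposed to DMSO-dissolved Tox21 10K compounds for 16 h at 37C. A LiveBLAzer B/G FRET substrate was loaded for 2 h at room temperature before fluorescence reading.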

[17] = qHTS assay for small molecule agonists of the antioxidant response element (ARE) signaling pathway (AID 743202; active = well fitted activation curve with a large enough effect in the signal ratio in the repeat runs, not every such curve was filed as active; the % refers to the signal ratio; also: potency is read from the fitted curve at half-maximal effect)
Method in brief: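 HepG2 ARE-bla cells; 16 h treatment at 37 C; FRET-based beta-lactamase fluorescence read after 2 h substrate incubation at room temperature.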

[18] = qHTS assay for small molecule activators of the heat shock response signaling pathway - cell viability counter screen (AID 743209); also: nearly all actives have a fitted effect of over 50% in size
Method in brief: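 Cytotoxicity counter screen run in parallel with the HSE beta-lactamase reporter, using the same wells. HeLa HSE-bla cells received compound for 5 h at 37 C; ATP-based CellTiter-Glo luminescence was measured after 30 min at room temperature.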

[19] = biological target: Peroxisome proliferator-activated receptor gamma (Homo sapiens) (UniProt P37231); assay: qHTS assay to identify small molecule antagonists of the peroxisome proliferator-activated receptor gamma (PPARg) signaling pathway (AID 743191; calls by dose curve; also: series mostly up to about 63 µM; nearly all actives have a fitted effect of over 30% in size)
Method in brief: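 GeneBLAzer PPARg UAS-bla HEK293H cells, 5 h post-plating, exposed to compounds 17 h at 37C. LiveBLAzer B/G FRET substrate added for 1 h at room temperature; beta-lactamase reporter read by fluorescence intensity.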

Chain of Aryl hydrocarbon receptor (Homo sapiens) (P35869 whole entry, looked up): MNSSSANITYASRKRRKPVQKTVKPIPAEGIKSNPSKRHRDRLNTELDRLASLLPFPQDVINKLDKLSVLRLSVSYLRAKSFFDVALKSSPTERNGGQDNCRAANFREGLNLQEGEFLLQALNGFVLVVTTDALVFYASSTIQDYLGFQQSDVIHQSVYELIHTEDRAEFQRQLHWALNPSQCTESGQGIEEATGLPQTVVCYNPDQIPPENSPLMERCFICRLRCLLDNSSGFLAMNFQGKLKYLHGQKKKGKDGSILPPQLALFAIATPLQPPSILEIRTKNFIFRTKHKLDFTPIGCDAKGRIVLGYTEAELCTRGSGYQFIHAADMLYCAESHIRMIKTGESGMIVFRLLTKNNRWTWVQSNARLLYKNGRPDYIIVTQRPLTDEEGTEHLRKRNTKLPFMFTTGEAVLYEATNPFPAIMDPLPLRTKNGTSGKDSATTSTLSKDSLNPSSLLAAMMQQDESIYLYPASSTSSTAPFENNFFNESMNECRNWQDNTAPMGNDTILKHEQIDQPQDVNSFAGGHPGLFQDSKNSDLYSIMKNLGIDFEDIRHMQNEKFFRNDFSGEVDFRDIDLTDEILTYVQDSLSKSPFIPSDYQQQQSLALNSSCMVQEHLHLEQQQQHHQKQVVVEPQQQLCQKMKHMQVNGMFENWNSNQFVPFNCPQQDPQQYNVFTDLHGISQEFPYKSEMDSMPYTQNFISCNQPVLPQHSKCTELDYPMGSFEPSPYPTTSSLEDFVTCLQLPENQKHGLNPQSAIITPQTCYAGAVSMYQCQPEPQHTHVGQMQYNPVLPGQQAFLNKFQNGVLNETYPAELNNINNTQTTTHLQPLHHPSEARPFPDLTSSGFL
Chain of Bile acid receptor (Homo sapiens) (Q96RI1 whole entry, looked up): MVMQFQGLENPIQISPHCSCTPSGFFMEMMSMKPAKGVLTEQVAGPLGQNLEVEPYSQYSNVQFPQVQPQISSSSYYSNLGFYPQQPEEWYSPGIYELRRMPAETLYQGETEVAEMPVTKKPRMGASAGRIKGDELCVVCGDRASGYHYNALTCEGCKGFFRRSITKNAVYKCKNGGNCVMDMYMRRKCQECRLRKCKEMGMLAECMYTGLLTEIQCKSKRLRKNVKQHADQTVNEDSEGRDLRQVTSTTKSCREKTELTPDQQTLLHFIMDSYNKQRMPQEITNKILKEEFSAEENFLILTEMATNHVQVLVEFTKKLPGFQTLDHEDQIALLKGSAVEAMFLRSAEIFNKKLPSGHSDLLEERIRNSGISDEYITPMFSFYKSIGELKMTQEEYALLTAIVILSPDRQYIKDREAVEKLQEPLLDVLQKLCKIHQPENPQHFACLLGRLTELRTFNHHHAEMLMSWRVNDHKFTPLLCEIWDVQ
Chain of Peroxisome proliferator-activated receptor delta (Homo sapiens) (Q03181 whole entry, looked up): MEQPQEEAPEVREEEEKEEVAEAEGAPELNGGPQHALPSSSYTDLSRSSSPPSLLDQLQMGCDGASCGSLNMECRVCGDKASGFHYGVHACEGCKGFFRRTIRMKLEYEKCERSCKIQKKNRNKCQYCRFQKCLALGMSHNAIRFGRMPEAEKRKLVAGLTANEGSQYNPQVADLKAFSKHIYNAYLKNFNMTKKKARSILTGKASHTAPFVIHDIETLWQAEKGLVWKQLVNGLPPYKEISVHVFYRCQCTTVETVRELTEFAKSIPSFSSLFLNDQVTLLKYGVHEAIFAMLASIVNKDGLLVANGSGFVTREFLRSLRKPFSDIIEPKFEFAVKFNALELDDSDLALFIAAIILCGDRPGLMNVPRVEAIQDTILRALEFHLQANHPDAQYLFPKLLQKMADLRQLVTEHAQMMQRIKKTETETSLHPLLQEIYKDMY
Chain of Vitamin D3 receptor (Homo sapiens) (P11473 whole entry, looked up): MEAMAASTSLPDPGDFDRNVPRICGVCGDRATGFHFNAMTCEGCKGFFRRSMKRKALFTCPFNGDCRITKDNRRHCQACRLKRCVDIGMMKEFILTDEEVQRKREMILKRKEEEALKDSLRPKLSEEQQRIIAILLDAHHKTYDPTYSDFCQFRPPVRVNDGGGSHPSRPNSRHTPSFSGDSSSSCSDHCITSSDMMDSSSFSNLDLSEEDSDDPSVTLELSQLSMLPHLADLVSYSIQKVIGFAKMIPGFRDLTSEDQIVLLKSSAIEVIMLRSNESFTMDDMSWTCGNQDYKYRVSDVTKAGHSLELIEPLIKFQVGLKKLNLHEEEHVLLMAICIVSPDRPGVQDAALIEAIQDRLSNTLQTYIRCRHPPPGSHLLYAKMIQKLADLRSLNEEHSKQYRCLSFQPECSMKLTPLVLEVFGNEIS
Chain of Peroxisome proliferator-activated receptor gamma (Homo sapiens) (P37231 whole entry, looked up): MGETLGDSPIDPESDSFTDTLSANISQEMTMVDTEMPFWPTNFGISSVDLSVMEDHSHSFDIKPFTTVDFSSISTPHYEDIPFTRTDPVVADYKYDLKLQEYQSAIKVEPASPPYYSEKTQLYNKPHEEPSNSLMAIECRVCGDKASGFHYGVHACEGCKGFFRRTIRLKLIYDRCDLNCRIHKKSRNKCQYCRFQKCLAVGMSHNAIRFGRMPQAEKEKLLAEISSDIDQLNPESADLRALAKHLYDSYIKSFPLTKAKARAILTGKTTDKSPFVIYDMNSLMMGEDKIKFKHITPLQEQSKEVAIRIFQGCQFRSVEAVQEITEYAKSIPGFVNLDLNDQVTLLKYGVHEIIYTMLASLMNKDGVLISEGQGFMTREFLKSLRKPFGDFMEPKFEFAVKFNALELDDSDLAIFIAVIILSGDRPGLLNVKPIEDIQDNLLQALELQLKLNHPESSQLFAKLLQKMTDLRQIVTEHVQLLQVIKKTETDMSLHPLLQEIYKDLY

| Structure (SMILES) | Potency [1] | Potency [2] | Potency [3] | Potency [4] | Potency [5] | Potency [6] | Potency [7] | Potency [8] | Potency [9] | Potency [10] | Potency [11] | Potency [12] | Potency [13] | Potency [14] | Potency [15] | Potency [16] | Potency [17] | Potency [18] | Potency [19] |
| --- | --- | --- | --- | --- | --- | --- | --- | --- | --- | --- | --- | --- | --- | --- | --- | --- | --- | --- | --- |
| COc1cc(C(=O)NC2CCN(C)CC2)ccc1Nc1ncc2c(n1)N(C1CCCC1)CC(F)(F)C(=O)N2C | 25 µM (active) | inactive | inactive | 50.4 µM (active) | 28.1 µM (active) | inactive | 11.3 µM (active) | inactive | 7.11 µM (active) | 14.2 µM (active) | 22.5 µM (active) | 17.9 µM (active) | inactive | 6.34 µM (active) |  |  |  |  |  |
| O=C(O)CCCCCCCCCCCBr | inactive | inactive |  | inactive | inactive | inactive | inactive | inactive | inactive | inactive |  |  |  |  | inactive |  |  |  |  |
| Cc1cccc(N(C)C(=S)Oc2ccc3c(c2)CCC3)c1 | inactive | inactive | inactive | inactive |  | inactive | inactive | inactive | inactive | inactive | inactive | inactive | inactive | inactive | inactive | inactive |  |  |  |
| Clc1ccc(Nc2nnc(Cc3ccncc3)c3ccccc23)cc1 | inactive | 1.5 µM (active) and 841 nM (active) | inactive |  |  | inactive | inactive |  | inactive |  |  |  | inactive | inactive |  | inactive | 21.1 µM (active) | inactive |  |
| CC1=C(Br)C(=O)C(Br)=C/C1=C(/c1ccccc1S(=O)(=O)O)c1cc(Br)c(O)c(Br)c1C | 23.4 µM (active) | inactive | inactive |  | inactive | inactive | inactive | inactive |  | inactive | inactive |  | inactive |  | inactive | inactive | inactive |  |  |
| O=C1c2ccccc2C(=O)c2c(O)c(O)cc(O)c21 | 27.3 µM (active) | 10.9 µM (active) | inactive |  | inactive | inactive | inactive | inactive | inactive | inactive | inactive |  | inactive | inactive | inactive | inactive |  | inactive |  |
| C1COC1 | inactive | inactive |  |  | inactive | inactive | inactive | inactive | inactive | inactive | inactive | inactive | inactive | inactive | inactive | inactive | inactive | inactive | inactive |
| C[C@@H]1CN(CCCn2c3ccccc3c3ccccc32)C[C@H](C)N1 | inactive | 26.6 µM (active) |  |  | 26.6 µM (active) | inactive | 10.6 µM (active) |  | 9.44 µM (active) | 29.8 µM (active) |  |  |  |  | 29.8 µM (active) |  |  | inactive |  |
| O=C(/C=C/c1ccc(O)c(O)c1)O[C@@H]1C[C@@](OC(=O)/C=C/c2ccc(O)c(O)c2)(C(=O)O)C[C@@H](O)[C@@H]1O | inactive | inactive | inactive | inactive |  | inactive |  |  | inactive | inactive |  | inactive | inactive | inactive | inactive |  |  | inactive | inactive |
